Conditions in all cases: concentration: 1 μM, replicates: in singlicate; n = 1
Experiment [1] relates to T1, RSK1(Kin.Dom.1-N-terminal).
T1 construct: gene RPS6KA1

The test system of experiment [2] is T2, RSK1(Kin.Dom.2-C-terminal).
T2 construct: gene RPS6KA1

Experiment [3] deals with T3, RSK2(Kin.Dom.1-N-terminal).
T3 construct: gene RPS6KA3

Experiment [4] deals with T4, RSK2(Kin.Dom.2-C-terminal).
T4 construct: gene RPS6KA3

The test system of experiment [5] is T5, RSK3(Kin.Dom.1-N-terminal).
T5 construct: gene RPS6KA2

Experiment [6] concerns T6, RSK3(Kin.Dom.2-C-terminal).
T6 construct: gene RPS6KA2

In experiment [7] the test system is T7, RSK4(Kin.Dom.1-N-terminal).
T7 construct: gene RPS6KA6

The test system of experiment [8] is T8, RSK4(Kin.Dom.2-C-terminal).
T8 construct: gene RPS6KA6

Another experiment deals with S6K1.
The next experiment relates to SBK1.

These results are taken from paper PMC5540273 (PLoS ONE, 2017).
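Also: KINOMEscan kinase panel screen.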

As to `O=C(Nc1n[nH]c2nc(-c3ccccc3)c(Cl)cc12)C1CC1` [SB-734909], the “%Inh” value in [1] is 26%; in [2] it was 0%; in experiment [3], 29%; in experiment [4], 0%; in [5], 0%; in experiment [6], 7%. Further, the “%Inh” value in experiment [7] worked out at 42%; in experiment [8], 1%; in the experiment on S6K1, 44%; in the experiment on SBK1 it was 0%.

Turning to `CCCC(=O)Nc1n[nH]c2ncc(-c3cccc4ccccc34)cc12` [SB-642057], the “%Inh” value came out at 26% in experiment [1]; 24% in experiment [2]; 14% in [3]; 0% in experiment [4]; 0% in experiment [5]; 0% in [6]. In addition, the “%Inh” value came out at 0% in experiment [7], 15% in experiment [8], 16% in the experiment with S6K1 and 7% in the experiment with SBK1.

`COc1cc(Nc2ccnc3ccc(C(F)(F)F)cc23)cc(OC)c1OC` [GW577382]: the “%Inh” value was found to be 18% in experiment [1]; 0% in experiment [2]; 98.3% in experiment [3]; 32% in experiment [4]; 4% in [5]; 20% in [6]. For the same compound, the “%Inh” value is on record as 0% in [7], 21% in experiment [8], 1% with S6K1 and 5% with SBK1.

Consider `Cc1ccc(Oc2ccc(Nc3ncnc4cc[nH]c34)cc2C)cn1`, for which the “%Inh” value in experiment [1] stood at 5%; in [2], 8%; in experiment [3], 0%; in [4], 0%; in experiment [5] it was 16%; in experiment [6], 16%. Also, the “%Inh” value was found to be 9% in experiment [7], 6% in experiment [8], 7% with S6K1 and 44% in the experiment on SBK1.
